What all share (test): DAPPL (digital affinity profiling via proximity ligation, sequencing); 10 mM Tris-HCl pH 7.5, 50 mM NaCl, 1 mM DTT, 4% glycerol, room temperature, 30 min; GST-TFs on glutathione beads, 16-mer random dsDNA library, 0.1% formaldehyde crosslink after washing; high values mean tight binding
Common to all, as to settings: protein: recombinant; tags: N-terminal GST; dsDNA, one strand shown

In one test the target is T1, ELK1 (Homo sapiens, UniProt P19419 1-428).
T1 sequence: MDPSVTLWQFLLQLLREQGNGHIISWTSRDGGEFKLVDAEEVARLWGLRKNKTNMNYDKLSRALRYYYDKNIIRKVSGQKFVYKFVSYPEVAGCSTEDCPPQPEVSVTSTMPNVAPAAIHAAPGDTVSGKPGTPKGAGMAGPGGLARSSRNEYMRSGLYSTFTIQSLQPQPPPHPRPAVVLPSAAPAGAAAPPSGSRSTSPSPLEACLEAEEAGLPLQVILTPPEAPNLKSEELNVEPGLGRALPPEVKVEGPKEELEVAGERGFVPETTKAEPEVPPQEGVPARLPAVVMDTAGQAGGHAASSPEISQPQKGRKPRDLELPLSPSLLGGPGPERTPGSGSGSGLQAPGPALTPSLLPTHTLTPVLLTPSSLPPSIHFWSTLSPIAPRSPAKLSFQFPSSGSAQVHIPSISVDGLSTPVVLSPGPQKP
The procedure, abridged:
(§1)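 Sequencing on an Illumina NextSeq500 followed washing, crosslinking with 0.1% formaldehyde, proximity ligation (BsaI/T4 ligase, 1 h, 37 °C) and PCR amplification of pools that had been incubated for 30 min at room temperature with 200 nmole of a random double-stranded 16-mer DNA library in Tris/NaCl/DTT/glycerol buffer. Each pool held DNA-barcoded human transcription factors, expressed in yeast as GST fusions and captured on glutathione beads, plus a tag-only sample. Binding signal is a hexamer's read frequency for a factor divided by its frequency in the tag-only sample.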

The next test addresses ELF1 (Homo sapiens, UniProt P32519 1-619). The procedure, abridged:
as §1

In another test the target is ETV5 (Homo sapiens, UniProt P41161 1-510). The procedure, abridged: as §1
In another test the target is T2, ELK4 (Homo sapiens, UniProt P28324-2 1-405).
T2 sequence: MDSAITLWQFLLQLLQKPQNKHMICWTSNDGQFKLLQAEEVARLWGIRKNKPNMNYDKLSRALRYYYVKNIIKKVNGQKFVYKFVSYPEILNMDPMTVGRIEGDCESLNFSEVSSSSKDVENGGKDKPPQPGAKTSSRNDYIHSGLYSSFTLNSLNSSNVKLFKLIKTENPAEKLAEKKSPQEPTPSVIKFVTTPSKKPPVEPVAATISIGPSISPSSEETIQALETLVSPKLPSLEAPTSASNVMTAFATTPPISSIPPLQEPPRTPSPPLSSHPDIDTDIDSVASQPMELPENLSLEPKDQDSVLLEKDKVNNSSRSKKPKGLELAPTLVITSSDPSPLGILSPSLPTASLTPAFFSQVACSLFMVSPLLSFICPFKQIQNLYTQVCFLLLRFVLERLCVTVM
The procedure, abridged: as §1

The next test addresses T3, ELF3 (Homo sapiens, UniProt P78545 1-371).
T3 sequence: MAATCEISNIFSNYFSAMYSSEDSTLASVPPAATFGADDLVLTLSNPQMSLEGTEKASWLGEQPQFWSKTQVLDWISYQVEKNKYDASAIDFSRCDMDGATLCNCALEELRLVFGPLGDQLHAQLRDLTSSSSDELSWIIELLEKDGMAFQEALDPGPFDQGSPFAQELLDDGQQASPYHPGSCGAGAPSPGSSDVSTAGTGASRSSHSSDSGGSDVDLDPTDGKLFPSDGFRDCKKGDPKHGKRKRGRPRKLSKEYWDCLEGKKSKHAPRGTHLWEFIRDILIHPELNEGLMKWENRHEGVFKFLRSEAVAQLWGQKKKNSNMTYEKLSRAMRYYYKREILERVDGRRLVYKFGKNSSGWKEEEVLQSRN
The procedure, abridged:
as §1

A further test concerns the target T4, ERF (Homo sapiens, UniProt P50548 1-548).
T4 sequence: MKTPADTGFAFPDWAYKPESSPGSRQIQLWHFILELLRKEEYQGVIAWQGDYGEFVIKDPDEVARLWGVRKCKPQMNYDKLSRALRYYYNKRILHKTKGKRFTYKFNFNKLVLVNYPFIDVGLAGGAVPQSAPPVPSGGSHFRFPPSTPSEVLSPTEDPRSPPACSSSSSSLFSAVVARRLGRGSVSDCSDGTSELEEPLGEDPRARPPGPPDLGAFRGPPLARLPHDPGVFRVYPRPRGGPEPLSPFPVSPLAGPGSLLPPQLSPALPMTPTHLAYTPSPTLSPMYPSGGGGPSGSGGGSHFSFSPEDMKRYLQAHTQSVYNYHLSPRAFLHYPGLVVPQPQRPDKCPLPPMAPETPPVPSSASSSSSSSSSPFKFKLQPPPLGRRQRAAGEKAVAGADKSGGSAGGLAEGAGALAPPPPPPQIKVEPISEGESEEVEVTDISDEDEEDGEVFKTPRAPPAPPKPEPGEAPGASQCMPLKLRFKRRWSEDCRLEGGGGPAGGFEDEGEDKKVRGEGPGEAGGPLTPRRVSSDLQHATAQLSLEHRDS
The procedure, abridged:
as §1

A further test deals with T5, ETS2 (Homo sapiens, UniProt P15036 1-469).
T5 sequence: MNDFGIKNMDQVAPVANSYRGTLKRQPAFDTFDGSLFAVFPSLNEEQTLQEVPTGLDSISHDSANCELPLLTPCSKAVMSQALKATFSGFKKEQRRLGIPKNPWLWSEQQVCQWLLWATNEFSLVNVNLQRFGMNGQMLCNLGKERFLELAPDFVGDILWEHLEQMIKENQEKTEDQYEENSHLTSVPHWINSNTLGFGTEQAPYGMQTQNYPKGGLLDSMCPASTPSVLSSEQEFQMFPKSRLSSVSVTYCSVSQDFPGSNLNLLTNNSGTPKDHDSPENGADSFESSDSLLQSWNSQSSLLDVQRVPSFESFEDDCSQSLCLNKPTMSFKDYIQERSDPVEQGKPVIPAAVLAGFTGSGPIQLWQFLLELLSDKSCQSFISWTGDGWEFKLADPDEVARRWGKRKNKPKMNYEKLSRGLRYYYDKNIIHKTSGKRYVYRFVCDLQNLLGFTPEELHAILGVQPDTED
The procedure, abridged:
as §1

Another test concerns the target T6, ETV7 (Homo sapiens, UniProt Q9Y603 1-341).
T6 sequence: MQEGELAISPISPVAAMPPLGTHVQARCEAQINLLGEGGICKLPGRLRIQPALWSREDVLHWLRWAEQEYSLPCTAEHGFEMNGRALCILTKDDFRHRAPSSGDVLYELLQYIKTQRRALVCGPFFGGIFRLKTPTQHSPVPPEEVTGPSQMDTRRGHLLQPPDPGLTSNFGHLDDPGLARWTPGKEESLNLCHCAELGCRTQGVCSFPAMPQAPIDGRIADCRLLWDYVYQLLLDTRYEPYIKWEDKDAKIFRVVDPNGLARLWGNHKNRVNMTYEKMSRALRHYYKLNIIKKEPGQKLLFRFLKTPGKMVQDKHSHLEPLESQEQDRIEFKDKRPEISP
The procedure, abridged: as §1

A further test has as its target ETV6 (Homo sapiens, UniProt P41212 1-452). The procedure, abridged: as §1
A further test concerns the target SPIB (Homo sapiens, UniProt Q01892 1-262). The procedure, abridged:
as §1

In a further test the target is T7, SPIC (Homo sapiens, UniProt Q8N5J4 1-248).
T7 sequence: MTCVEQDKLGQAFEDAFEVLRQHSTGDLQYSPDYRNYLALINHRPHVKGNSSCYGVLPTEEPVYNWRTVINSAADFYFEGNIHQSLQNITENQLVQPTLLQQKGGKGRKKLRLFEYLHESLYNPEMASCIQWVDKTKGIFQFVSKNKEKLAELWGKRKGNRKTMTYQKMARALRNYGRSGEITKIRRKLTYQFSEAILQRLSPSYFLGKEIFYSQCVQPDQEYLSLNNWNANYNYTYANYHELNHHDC
The procedure, abridged: as §1

For the next test, the target named is T8, ETV3L (Homo sapiens, UniProt Q6ZN32 1-361).
T8 sequence: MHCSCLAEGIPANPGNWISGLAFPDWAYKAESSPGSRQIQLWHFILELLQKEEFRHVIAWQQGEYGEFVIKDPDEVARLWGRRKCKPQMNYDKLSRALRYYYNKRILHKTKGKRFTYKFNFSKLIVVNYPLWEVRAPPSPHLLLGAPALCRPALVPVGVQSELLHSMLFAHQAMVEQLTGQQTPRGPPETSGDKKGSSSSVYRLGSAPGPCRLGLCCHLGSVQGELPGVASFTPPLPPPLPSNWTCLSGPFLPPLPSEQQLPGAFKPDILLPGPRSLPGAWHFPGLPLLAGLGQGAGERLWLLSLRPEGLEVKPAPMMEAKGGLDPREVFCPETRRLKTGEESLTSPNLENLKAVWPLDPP
The procedure, abridged: as §1

For the next test, the target named is T9, SPDEF (Homo sapiens, UniProt O95238 1-335).
T9 sequence: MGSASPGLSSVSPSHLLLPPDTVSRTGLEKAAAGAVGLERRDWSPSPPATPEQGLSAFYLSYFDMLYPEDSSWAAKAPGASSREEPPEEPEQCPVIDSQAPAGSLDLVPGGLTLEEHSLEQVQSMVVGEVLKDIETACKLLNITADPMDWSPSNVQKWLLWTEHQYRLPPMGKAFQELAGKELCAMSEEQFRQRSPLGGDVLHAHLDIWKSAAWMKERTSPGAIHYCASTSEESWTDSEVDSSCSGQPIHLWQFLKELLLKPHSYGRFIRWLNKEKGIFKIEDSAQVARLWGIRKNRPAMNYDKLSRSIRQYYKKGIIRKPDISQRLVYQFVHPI
The procedure, abridged:
as §1

The next test addresses T10, ETV3 (Homo sapiens, UniProt P41162-2 1-143).
T10 sequence: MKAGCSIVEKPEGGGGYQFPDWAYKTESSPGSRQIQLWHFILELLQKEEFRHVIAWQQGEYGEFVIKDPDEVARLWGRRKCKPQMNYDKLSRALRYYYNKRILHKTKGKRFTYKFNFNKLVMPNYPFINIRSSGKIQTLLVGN
The procedure, abridged: as §1

ETV5, sequence (P41161 whole entry): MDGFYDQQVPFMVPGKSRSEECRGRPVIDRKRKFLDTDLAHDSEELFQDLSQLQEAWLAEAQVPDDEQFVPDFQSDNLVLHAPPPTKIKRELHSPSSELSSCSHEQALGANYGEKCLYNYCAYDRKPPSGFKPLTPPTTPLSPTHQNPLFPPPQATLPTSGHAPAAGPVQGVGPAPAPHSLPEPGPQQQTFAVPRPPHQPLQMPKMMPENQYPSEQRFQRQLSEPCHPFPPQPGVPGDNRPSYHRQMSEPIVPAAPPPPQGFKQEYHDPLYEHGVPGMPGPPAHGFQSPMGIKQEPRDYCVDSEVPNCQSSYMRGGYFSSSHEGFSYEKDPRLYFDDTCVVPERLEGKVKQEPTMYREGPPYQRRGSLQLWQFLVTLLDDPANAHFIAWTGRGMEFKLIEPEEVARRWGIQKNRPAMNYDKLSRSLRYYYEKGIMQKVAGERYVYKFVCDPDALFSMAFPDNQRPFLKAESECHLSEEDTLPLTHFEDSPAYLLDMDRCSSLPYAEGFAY
ELF1, sequence (P32519 whole entry): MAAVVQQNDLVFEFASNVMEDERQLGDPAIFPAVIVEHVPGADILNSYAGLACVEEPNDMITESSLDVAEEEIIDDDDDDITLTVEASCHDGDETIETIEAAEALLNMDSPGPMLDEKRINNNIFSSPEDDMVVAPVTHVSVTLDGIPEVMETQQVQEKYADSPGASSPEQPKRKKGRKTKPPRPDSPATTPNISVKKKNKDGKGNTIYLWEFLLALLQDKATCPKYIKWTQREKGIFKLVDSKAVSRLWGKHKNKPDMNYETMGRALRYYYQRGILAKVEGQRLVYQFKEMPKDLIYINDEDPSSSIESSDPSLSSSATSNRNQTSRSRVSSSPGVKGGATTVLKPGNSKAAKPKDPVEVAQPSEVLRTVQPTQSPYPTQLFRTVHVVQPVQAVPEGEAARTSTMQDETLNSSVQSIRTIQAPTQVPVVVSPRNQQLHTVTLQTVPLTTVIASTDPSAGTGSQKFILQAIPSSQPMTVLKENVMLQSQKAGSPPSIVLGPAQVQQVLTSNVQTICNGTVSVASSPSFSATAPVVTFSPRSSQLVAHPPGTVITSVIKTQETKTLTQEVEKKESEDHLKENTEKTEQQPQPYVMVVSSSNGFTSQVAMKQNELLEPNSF
ETV6, sequence (P41212 whole entry): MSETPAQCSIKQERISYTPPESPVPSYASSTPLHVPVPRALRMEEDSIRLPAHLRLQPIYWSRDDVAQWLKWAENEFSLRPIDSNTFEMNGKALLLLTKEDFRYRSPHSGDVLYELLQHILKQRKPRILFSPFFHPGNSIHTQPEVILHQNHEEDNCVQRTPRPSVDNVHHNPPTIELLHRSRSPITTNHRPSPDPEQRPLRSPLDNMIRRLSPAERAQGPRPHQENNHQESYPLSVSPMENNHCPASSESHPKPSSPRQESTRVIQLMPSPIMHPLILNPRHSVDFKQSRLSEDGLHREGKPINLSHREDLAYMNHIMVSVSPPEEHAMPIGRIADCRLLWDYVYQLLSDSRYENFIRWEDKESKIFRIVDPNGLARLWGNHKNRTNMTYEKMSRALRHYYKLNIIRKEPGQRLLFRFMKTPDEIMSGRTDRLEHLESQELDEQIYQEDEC
SPIB, sequence (Q01892 whole entry): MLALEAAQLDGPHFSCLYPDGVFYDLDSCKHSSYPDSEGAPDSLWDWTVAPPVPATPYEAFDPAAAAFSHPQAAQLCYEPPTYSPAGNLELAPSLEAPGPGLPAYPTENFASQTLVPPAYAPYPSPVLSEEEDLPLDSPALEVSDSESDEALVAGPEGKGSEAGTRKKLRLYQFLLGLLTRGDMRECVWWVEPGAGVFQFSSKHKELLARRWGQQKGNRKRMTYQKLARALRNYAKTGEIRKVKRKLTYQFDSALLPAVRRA

In the case of CATAGT, the binding signal with ELK1 is 1.03 fold enrichment (6-mer frequency, TF over GST control); with ELF1, 1.01 fold enrichment (6-mer frequency, TF over GST control); with ETV5, 1.01 fold enrichment (6-mer frequency, TF over GST control); with ELK4, 1.14 fold enrichment (6-mer frequency, TF over GST control); with ELF3, 1.07 fold enrichment (6-mer frequency, TF over GST control); in the test with ERF, 1.13 fold enrichment (6-mer frequency, TF over GST control). Further, the binding signal in the test with ETS2 is 1.03 fold enrichment (6-mer frequency, TF over GST control); with ETV7, 1.11 fold enrichment (6-mer frequency, TF over GST control).
With CGGCAA, the binding signal in the test with ETV5 is 1.02 fold enrichment (6-mer frequency, TF over GST control); with ETV6, 1.02 fold enrichment (6-mer frequency, TF over GST control).
As to GTGCCT, the binding signal with ELK1 is 1.05 fold enrichment (6-mer frequency, TF over GST control); with ELF1, 1.02 fold enrichment (6-mer frequency, TF over GST control); in the test with SPIB, 1.05 fold enrichment (6-mer frequency, TF over GST control); with ETV5, 1.07 fold enrichment (6-mer frequency, TF over GST control); with SPIC, 1.2 fold enrichment (6-mer frequency, TF over GST control); with ELK4 it was 1.16 fold enrichment (6-mer frequency, TF over GST control). Also, the binding signal with ERF is 1.07 fold enrichment (6-mer frequency, TF over GST control); in the test with ETV3L, 1.17 fold enrichment (6-mer frequency, TF over GST control); with ETS2 it was 1.06 fold enrichment (6-mer frequency, TF over GST control); with SPDEF, 1.02 fold enrichment (6-mer frequency, TF over GST control); with ETV3 it was 1.07 fold enrichment (6-mer frequency, TF over GST control); in the test with ETV6 it was 1.02 fold enrichment (6-mer frequency, TF over GST control).

These data come from paper PMC7862700, “An all-to-all approach to the identification of sequence-specific readers for epigenetic DNA modifications on cytosine”.
